Source: PubChem BioAssay AID624396 (The Scripps Research Institute Molecular Screening Center, 2012)
Active and inactive are the calls of the source.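 How the source made its calls: active means over 15% of cells apoptotic at 25 µM, or half-maximal dose of 10 µM or lower; inactive means the rest.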

System: DHL-10
Assay: pro-apoptotic nuclear morphology in cancer cells – imaging, DAPI staining, cell line panel, probe, mechanism study for MCL1-BIM inhibitor project, late-stage follow-up (AID 624396)
Conditions: cancer cell panel apoptosis

## CCN1CCN(C(c2ccc(C(F)(F)F)cc2)c2ccc3cccnc3c2O)CC1 (stereo unspecified)
  outcome: inactive
